Compound activity from PubChem BioAssay.
Pf growth 96h: P. falciparum growth inhibition at 96 hours | P. falciparum luciferase reporter growth, 96 h | Potency, µM (doses to about 28.7 µM), for inactives: at the highest dose activity change, negative = inhibition, most hits filed as inhibitors | 6.9% of 320,000 active | AID 504834; active = well fitted inhibition curve with a large enough effect; inconclusive = small, poorly fitted or top-dose-only effect, or another doubt; inactive = no such curve, though single readings can be large or run the other way; also: % is scaled to controls: 0 for no effect and ±100 for the full control effect
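Parasite growth measured via integrated firefly luciferase reporter in P. falciparum. Infected erythrocytes at 2% hematocrit, 0.05% parasitemia final were treated 96 hours at 37 C under 5% CO2, and luminescence was read.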
Pf growth 48h: inhibits P. falciparum growth in the first generation, 48 h | Potency, µM (doses to about 28.7 µM), for the others: at the highest dose activity change, negative = inhibition, actives largely listed as inhibitors | P. falciparum luciferase growth in erythrocytes, 48 h | 5.9% of 310,000 active | AID 504832; active = well fitted inhibition curve with a large enough effect; inconclusive = small, poorly fitted or top-dose-only effect, or another doubt; inactive = no such curve, though single readings can be large or run the other way; also: % is scaled to controls: 0 for no effect and ±100 for the full control effect
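Luciferase-expressing P. falciparum in infected erythrocytes (2% hematocrit, 0.1% parasitemia final) in RPMI 1640/0.5% Albumax were exposed to compound for 48 hours at 37 C, 5% CO2; growth read as luminescence.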
SARS PLpro yeast: SARS-CoV PLP inhibition in yeast. AID 485353. S. cerevisiae expressing SARS-CoV PLpro, growth rescue. 0.19% of 330,000 active. Potency, µM (titrated, usually from 32.9 µM), for the others: at the highest dose activity, positive = growth rescue, actives largely listed as activators; also: 0% is about no effect; nearly all actives have a fitted effect of over 55% in size
NS1 inh: influenza NS1 inhibition; Potency, µM (doses to about 46.1 µM), for inactives: at the highest dose activity, positive = more growth; 0.4% of 270,000 active; also: actives are rising curves; nearly all actives have a fitted effect of over 50% in size
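Recovery from NS1-induced slow growth read by OD600 in budding yeast switched to galactose assay medium (pH 6.0, -URA) at 1:100 dilution. Compound 23 nl per well; the matching strain lacking NS1 serves as control.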
RE007 growth inh: less growth of the S. pombe RE007 Vpr strain; S. pombe RE007 Vpr strain, BacTiter-Glo ATP luminescence, 24 h; Potency, µM (top dose mostly 92.2 µM), for the others: at the top dose activity change, negative = less growth, usual class: inhibitors; 0.21% of 360,000 active; AID 651644; active = well fitted falling curve with a large enough effect; inconclusive = small, poorly fitted or top-dose-only effect; inactive = no such curve, though single readings can be large or run the other way; also: % is scaled to controls: 0 for no effect and ±100 for the full control effect; nearly all actives have a fitted effect of over 50% in size
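Fission yeast RE007 carrying one integrated HIV-1 vpr copy, seeded at OD 0.01 in PMG+AL medium with 23 nL pinned compound. Grown 24 h at 30 degrees; viability read by BacTiter-Glo luminescence after 5 min.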
Active calls of the source: *; ? = inconclusive; · = not tested or not shown; [ ] = remark or other dose. Only some compounds are listed: those with a hit (about 9.5% of all), similar ones and a draw of the others. Unless noted, calls follow the shape of the full dose curve. Potency is read from the fitted curve at half-maximal effect.

SMILES	Pf growth 96h	Pf growth 48h	SARS PLpro yeast	NS1 inh	RE007 growth inh
CCC(=O)Nc1nc2n(n1)C(c1ccc(OC)cc1)C=C(c1ccccc1)N2 (stereo unspecified)	?	·	8%	10%	·
CCOC(=O)c1cnn2c1[nH]c(=O)c1ccccc12	9.3µM*	31%	-2%	-10%	7%
O=C(NCc1ccccc1)c1ccc(C(=O)NCc2ccccc2)cc1	·	·	·	·	-5%
Cc1ccc2[nH]c(C(=O)NN=C3CCCCC3)c(-c3ccccc3)c2c1	9.3µM*	?	0%	?	3%
CC(C)[C@@H]1NC(=O)c2cc([N+](=O)[O-])cc(F)c2NCCC[C@@H](C(N)=O)NC(=O)[C@H](CO)NC1=O	9.3µM*	24%	0%	-22%	·
CCN(CC)CCNC(=O)C1c2cc(OC)c(OC)cc2C(=O)N(C)C1c1cccs1 (stereo unspecified)	?	17%	-3%	·	-25%
C[C@H]1[C@H](C)CC[C@]2(C(=O)O)CC[C@]3(C)C(=CC[C@@H]4[C@@]5(C)CC[C@H](O)C(C)(C)[C@@H]5CC[C@]43C)[C@H]12	37%	4%	1%	0%	56%[18.4 µM]
O=c1c(-c2ccccc2)c1-c1ccccc1	5.4µM*	6.7µM*	-24%	·	·
Cc1cc(N(C)C)cc(C)c1N=Nc1cc[n+]([O-])cc1	·	·	·	·	-11%
Cc1nc(CSc2ccc(Cl)cc2)cc(N2CCOCC2)n1	7.4µM*	4%	-5%	1%	-8%
O=C(CC1OC(=O)c2ccccc21)Nc1ccccc1N1CCOCC1 (stereo unspecified)	5%	?	3%	2%	-13%
Cc1cc(C)n2nc(SCC(=O)NC3CCCCC3)nc2n1	13µM*	-1%	-5%	-11%	3%
CCCN1CCc2cccc3c2[C@H]1Cc1ccc(O)c(O)c1-3	·	·	·	·	-22%[18.4 µM]
O=C(O)c1cccc(N2CCCC2=O)c1	-22%	4%	-1%	12%	0%
O=[N+]([O-])c1ccc(/C=N/Nc2ncc(Br)cn2)cc1	?	16%	2%	-2%	-1%
CCO[C@H]1OC(C(=O)NC2CC2)=C[C@@H](c2csc3ccccc23)[C@@H]1CCCO	0.19µM*	?	1%	3%	7%
COc1ccc(CC2SC(=Nc3ccc(F)cc3)NC2=O)cc1 (stereo unspecified)	-25%	2.9µM*	0%	·	-7%
Cc1c(Cl)ccc2c1NC(=O)[C@]21[C@@H]2C(=O)N(Cc3ccccc3)C(=O)[C@@H]2[C@@H]2CCCN21	·	?	-5%	?	5%
COc1ccc(Cc2noc(CN3CCCC(OCc4ccccn4)C3)n2)cc1OC (stereo unspecified)	13µM*	?	0%	-7%	-2%
CCOC(=O)c1c(-c2ccc(OC)cc2)csc1NC(=O)CSc1ncnc2sccc12	5.2µM*	?	24%	16%	-12%
Cc1cc(-c2nn(-c3ccccc3F)cc2CN2CCC(C(N)=O)CC2)c(C)s1	8.3µM*	-2%	0%	-1%	-1%
COC(=O)c1ccc(CNC(=O)c2ccc(S(=O)(=O)N3CCCC(C)C3)cc2)cc1 (stereo unspecified)	?	13µM*	5%	·	8%
O=C(O)C1CC(Br)C(Br)CC1C(=O)O (stereo unspecified)	·	·	·	·	-5%
Cn1nc(C(F)(F)F)c(C(=O)Nc2ccc(F)cc2F)c1Sc1ccc(Cl)cc1	12µM*	?	1%	8%	9%
CCCCC(=O)NS(=O)(=O)c1ccc(N=NN(CC)CC)cc1	-12%	-2%	0%	-6%	50%
SMILES	Pf growth 96h	Pf growth 48h	SARS PLpro yeast	NS1 inh	RE007 growth inh
CCCN(CCC)c1nc(-c2ccccn2)nc2ccccc12	0.33µM*	0.83µM*	-5%	-83%	-15%
COc1ccc(OC)c(C(c2nnnn2CC2CCCO2)N2CCN(C3CCCC3)CC2)c1 (stereo unspecified)	0%	?	4µM*	-3%	33%
COc1ccc2nc(N/C(N)=N/C(=S)Nc3cccc(C)c3)nc(C)c2c1	20%	?	?	?	5%
COc1cc(Cl)c(C)cc1NC(=O)CNC(C)c1ccccc1OC (stereo unspecified)	9.3µM*	-12%	-8%	·	8%
O=C1NCC(COCc2ccccc2)O1 (stereo unspecified)	5.2µM*	13%	4%	0%	-7%
C/C=C(\C)C(=O)NCCN1C2=NC[C@H](Cc3ccccc3)N2C[C@@H]1Cc1ccc(OC)cc1	·	·	·	·	-5%
Cn1cnc(S(=O)(=O)Nc2ccc(OC(F)(F)F)cc2)c1	?	?	3%	·	16%
